Here are results for 49 compounds from PubChem BioAssay (EPA / NIEHS).

This assay concerns the target Androgen receptor (Homo sapiens) (UniProt P10275). The assay can be described thus: ATG_AR_TRANS: Attagene TRANS-FACTORIAL HepG2 Assay for human Androgen Receptor (AR) (AID 2282973). Conditions: HepG2 Attagene TRANS-FACTORIAL AR reporter transcription. The procedure, abridged:
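HepG2 cells transiently transfected with AR-Gal4 chimera and GAL4-UAS reporter units; chemical exposure 24 h. Reporter mRNA quantified by RT-PCR with fluorescent labelling and capillary electrophoresis; gain-of-signal fitted against DMSO.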

Inconclusive results are not listed. Activity calls are given as the source filed them. Rule for the calls: active = hit-call score of the fitted dose curve at least 0.9, where 1 is the maximum; inconclusive = response in the unintended direction; inactive = score below 0.9.

Androgen receptor (Homo sapiens), sequence (P10275 whole entry, looked up, the tested form may be a part): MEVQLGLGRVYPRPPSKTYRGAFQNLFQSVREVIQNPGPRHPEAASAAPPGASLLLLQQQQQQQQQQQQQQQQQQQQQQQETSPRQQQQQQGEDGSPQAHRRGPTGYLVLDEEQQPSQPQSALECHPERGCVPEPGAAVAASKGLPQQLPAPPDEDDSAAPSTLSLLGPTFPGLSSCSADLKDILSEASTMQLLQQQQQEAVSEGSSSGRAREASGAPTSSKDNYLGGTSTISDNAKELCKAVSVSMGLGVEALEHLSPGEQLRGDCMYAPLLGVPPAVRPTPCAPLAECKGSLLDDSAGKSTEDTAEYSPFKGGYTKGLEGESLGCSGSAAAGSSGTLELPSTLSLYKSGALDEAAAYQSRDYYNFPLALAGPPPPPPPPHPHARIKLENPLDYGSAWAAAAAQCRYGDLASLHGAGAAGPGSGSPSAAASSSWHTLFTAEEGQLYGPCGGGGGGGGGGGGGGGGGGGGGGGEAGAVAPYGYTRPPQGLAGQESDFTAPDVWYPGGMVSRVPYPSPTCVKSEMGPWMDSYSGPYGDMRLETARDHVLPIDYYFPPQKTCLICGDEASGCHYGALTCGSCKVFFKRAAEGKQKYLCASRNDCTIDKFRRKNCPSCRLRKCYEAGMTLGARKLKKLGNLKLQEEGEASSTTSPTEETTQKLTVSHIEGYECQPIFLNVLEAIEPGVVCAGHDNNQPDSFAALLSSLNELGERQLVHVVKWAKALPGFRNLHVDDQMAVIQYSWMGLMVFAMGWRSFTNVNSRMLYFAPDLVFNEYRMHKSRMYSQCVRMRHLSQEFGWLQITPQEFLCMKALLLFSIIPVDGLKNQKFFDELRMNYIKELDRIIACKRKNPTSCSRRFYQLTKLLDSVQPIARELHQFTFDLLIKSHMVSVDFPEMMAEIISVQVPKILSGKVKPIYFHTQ

Turning to `C=CC(C)(C)O`, the call was inactive. Regarding `COC(=O)c1ccc([N+](=O)[O-])cc1`, the outcome was inactive.

For `C=COCCCC`, the result was inactive.

With `CCC(C)(C)c1cc(O)c(C(C)(C)CC)cc1O`, the compound was classed as inactive. For the compound `CCCC(=O)c1cc(O)c(O)cc1O`, the compound was classed as inactive.

As for `COc1ccc(CCO)cc1`, the compound was called inactive. Take `CCN(CCO)S(=O)(=O)C(F)(F)C(F)(F)C(F)(F)C(F)(F)C(F)(F)C(F)(F)C(F)(F)C(F)(F)F`: the result was inactive. The same measure for `O=C1OCc2ccccc21`: “inactive”; for `CCCCC(CC)COC(=O)/C=C\C(=O)OCC(CC)CCCC` (centres undefined): “inactive”. The result for `Oc1cc2ccccc2cc1O` reads “inactive”.

`N=C1C=CC(=C(c2ccc(N)cc2)c2ccc(N)cc2)C=C1`: the compound was called inactive. For `C=C(C)CCO`, the compound was called inactive. The same measure for `FC1(F)C=CC(F)(F)C1(F)F`: “inactive”; for `NNC(=O)OCc1ccccc1`: “inactive”. Turning to `O=C1CC2CC1C1CCCC21` (centres undefined), the compound was called inactive. In the case of `Cc1ccc(C2OC[C@@H]3OC(c4ccc(C)cc4)O[C@H]([C@H](O)CO)[C@@H]3O2)cc1` (some centres undefined), the outcome was inactive. As to `CC1(C)CCC(C)(C)c2cc(C(=O)Nc3ccc(C(=O)O)cc3)ccc21`, the result was inactive. As for `CN(C)c1ccc(C(c2ccccc2)c2ccc(N(C)C)cc2)cc1`, the call was inactive. The result for `CNS(=O)(=O)C(F)(F)C(F)(F)C(F)(F)C(F)(F)C(F)(F)C(F)(F)C(F)(F)C(F)(F)F` reads “inactive”; that for `CC1CNCC(C)O1` (centres undefined), “inactive”. `CCCCCCCCSCCO`: the outcome was inactive. As for `CCCCCCOc1ccc(O)cc1`, the outcome was inactive. Take `Cc1cc(C(=C2C=CC(=Nc3ccc(S(=O)(=O)O)cc3)C=C2)c2ccc(Nc3ccc(S(=O)(=O)O)cc3)cc2)cc(S(=O)(=O)O)c1N`: the compound was called inactive. The result for `O=C[C@@H](O)[C@H](O)[C@H](O)CO` reads “inactive”. For the compound `O=C1OC(=O)c2cc(Oc3ccc4c(c3)C(=O)OC4=O)ccc21`, the compound was classed as inactive. The result for `CCC1(C)C(=O)N(Cl)C(=O)N1Cl` (centres undefined) reads “inactive”; that for `CC=CC(=O)OCC(C)C`, “inactive”; that for `COCCOCCOCCOCCOC`, “inactive”.

For the compound `FC(F)(F)C(F)(F)C(F)(F)C(F)(F)C(F)(F)C(F)(F)C(F)(F)C(F)(F)CCS`, the outcome was inactive.

Turning to `CC(C)c1ccc2c(c1)CC[C@H]1[C@](C)(CN)CCC[C@]21C`, the compound was called inactive. As to `CCC(C)(C)C1CCC(=O)CC1`, the outcome was inactive. The same measure for `Nc1ccnc(=O)[nH]1`: “inactive”; for `C=CC(=O)OCCCCCCOC(=O)C=C`: “inactive”; for `C=CC(=O)OCC(F)(F)C(F)(F)C(F)(F)C(F)(F)COC(=O)C=C`: “inactive”. The same measure for `COc1ccc2c(c1)c(CC(=O)O)c(C)n2C(=O)c1ccc(Cl)cc1`: “inactive”; for `CCOC(=O)[C@H](O)[C@@H](O)C(=O)OCC`: “inactive”. As for `c1ccc2c(c1)CCC2`, the compound was classed as inactive. As to `CC(=O)Nc1ccc(S(N)(=O)=O)cc1`, the call was inactive. In the case of `Oc1ccc(-c2ccccc2)c(Cl)c1`, the compound was classed as inactive.

For `CC1CCC(C(C)C)C(O)C1` (centres undefined), the compound was called inactive. With `NC(O)(C(F)(F)F)C(F)(F)F`, the compound was classed as inactive.

For the compound `CCCC(=O)OCC(COC(=O)CCC)OC(=O)CCC`, the outcome was inactive. The result for `O=C(OC(=O)C(F)(F)C(F)(F)F)C(F)(F)C(F)(F)F` reads “inactive”. Consider `NCC(F)(F)C(F)(F)C(F)(F)C(F)(F)C(F)(F)C(F)(F)F`, for which the result was inactive. The result for `CCCCCCCCCCOC(=O)c1ccccc1C(=O)OCCCCCCCC` reads “inactive”; that for `O=Nc1ccc(Nc2ccccc2)cc1`, “inactive”. The result for `CCOC(=O)[C@@H](C)Oc1ccc(Oc2nc3ccc(Cl)cc3o2)cc1` reads “inactive”. The same measure for `O=C(O)CCCCCCCCCC(=O)O`: “inactive”; for `CCCCCCCCCCCCOCCO`: “inactive”.
